The list is not random: actives were taken first. Their share in the collection is about 11%.
Pf growth 48h: inhibits P. falciparum growth in the first generation, 48 h; P. falciparum luciferase growth in erythrocytes, 48 h; Potency, µM (titrated, usually from 28.7 µM), for inactives: at the highest dose activity change, negative = inhibition, hits mostly inhibitors; 310,000 tested, 5.9% active; AID 504832
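Cell-based growth assay: transgenic P. falciparum expressing firefly luciferase, cultured in red cells within RPMI 1640 containing 0.5% w/v Albumax, 24 mM bicarbonate and gentamycin. A drop in luciferase activity indicates inhibition.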
HCV inhibitor: inhibitors of hepatitis C virus infection. Huh7.5.1 HCVcc-Cre infection, luciferase reporter, 44 h. Potency, µM (titrated, usually from 41.8 µM), inactives show at the highest dose activity change, negative = inhibition, most hits filed as inhibitors. 340,000 tested, 3.4% active
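Antiviral activity was scored by luciferase reporter output from cells infected with HCVcc-Cre (~0.5 moi) in presence of compound, 44 h infection period, cells seeded 1,000/well 4 h prior.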
AMA1-RON2 inh: inhibitors of Plasmodium falciparum AMA1-RON2 interaction | AlphaScreen AMA1-biotinylated RON2 peptide binding | Potency, µM (titrated, usually from 58.2 µM), for inactives: at the highest dose activity change, negative = inhibition, most hits filed as inhibitors | 360,000 tested, 0.2% active | AID 720542;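 note: 0% = vehicle wells and -100% = peptide control; nearly all actives have a fitted effect of over 45% in size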
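AMA1 (3D7) with his tag at 25 nM final met compounds first, then biotinylated RON2 peptide at 25 nM; detection used donor plus acceptor beads, 10 µg/mL apiece, read by AlphaScreen after 30 min at room temperature.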
Pf growth 96h: inhibits malaria parasite growth, 96 h; Potency, µM (top dose mostly 28.7 µM), for inactives: top-dose activity change, negative = inhibition, actives largely listed as inhibitors; 320,000 tested, 6.9% active; AID 504834; P. falciparum luciferase reporter growth, 96 h
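Infected RBCs, 2% Hct / 0.05% parasitemia final; luciferase-reporter P. falciparum; cpd 96 h, 37 C, 5% CO2; luciferase detection reagent; luminescence.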
* marks the source's active call; other numbers are inactive results; u = inconclusive; x = no result shown; [ ] = another dose, or the depositor's remark. Calls come from the whole dose curve; as a rule, active = well fitted curve in the direction sought with a large enough effect; inconclusive = small, poorly fitted or top-dose-only effect, or another doubt; inactive = no such curve, though single readings can be large; an effect the other way counts as inactive or inconclusive. Unless noted, % is set by controls: 0 for no effect and ±100 for the full control effect; potency is the fitted concentration of half-maximal effect.

SMILES	Pf growth 48h	HCV inhibitor	AMA1-RON2 inh	Pf growth 96h
CCCCCC(=O)N1C[C@@H](n2cc(-c3ccc(F)cc3)nn2)[C@H](O)C[C@@H]1c1ccc(OC)cc1	x	x	23.8%	x
C#CCOCCOCCOCCNc1nc(N2CCN(C(=O)CCCCCCCCCCNC(=O)Cn3cc(C[C@@H](C)O)nn3)CC2)nc(N2CCN(C(=O)CCCCCCCCCCNC(=O)Cn3cc(C[C@@H](C)O)nn3)CC2)n1	0.131µM*	-3.0%	u	0.0828µM*
NNCc1ccccc1	x	0.2%	31.6µM*	x
COc1ccccc1C(=O)COC(=O)c1cc([N+](=O)[O-])ccc1N1CCOCC1	4.65µM*	u	-12.9%	u
CCC1(O)CC2CN(CCc3c([nH]c4ccccc34)C(C(=O)OC)(c3cc4c(cc3OC)N(C=O)C3C(O)(C(=O)OC)C(OC(C)=O)C5(CC)C=CCN6CCC43C65)C2)C1 (centres undefined)	x	0.0%	4.3%	x
O=C(Cc1n[nH]c(=O)[nH]c1=O)N/N=C/CCc1ccccc1	-12.4%	1.4%	10.2%	-19.1%
O=C(NCc1ccccn1)c1cccc(S(=O)(=O)NCc2ccccc2)c1	-24.3%	u	36.6%	-4.7%
CN(C(=O)COC(=O)c1cccc(S(=O)(=O)N(C)c2ccccc2)c1)C1CCCCC1	-18.7%	-15.7%	-2.9%	-17.4%
COc1ccc2c(c1)Sc1ccccc1N2	-9.1%	u	15.8µM*	u
NC(=O)[C@H]1CC2(CC(c3cccc(NC(=O)[C@H]4CCC(=O)N4)c3)=NO2)CN1C(=O)CC(c1ccccc1)c1ccccc1 (some centres undefined)	-39.2%	16.7%	-2.5%	u
CC(C)(C)c1ccc2c(c1)OC(C(=O)N/N=C\c1ccc[nH]1)CO2 (centres undefined)	u	1µM*	72.5%	33.0%
O=C1/C(=C\c2cccnc2)N2CCC1CC2	u	7.1%	u	9.28µM*
Cn1ncc2c(N3CCN(c4ccccc4F)CC3)ncnc21	u	u	-5.9%	x
C[C@H](NC(=O)C1CC(=O)N(c2ccc3c(c2)OCO3)C1)C(=O)NC1CCCCC1 (some centres undefined)	14.1%	13.0%	15.4%	21.1%
O=C(NCC1CCCO1)C1CC(c2ccccc2Cl)=NO1 (centres undefined)	16.3%	0.1%	-2.7%	x
CCC(COC(=O)NC)NC(=O)Oc1cccc(C)c1 (centres undefined)	-0.8%	10.6%	0.0%	u
Cc1cc(-c2ccc(C(C)C)c(S(=O)(=O)N3CCOc4ccccc43)c2)on1	14.7µM*	u	-6.8%	19.3%
COc1cccc(C(=O)OC(C)C(=O)NCC2CCCCC2)c1 (centres undefined)	-9.3%	3.8%	1.0%	20.1%
COC(=O)c1ccccc1NC(=O)CSc1nnc(-c2cccnc2)n1N	21.3%	14.7%	-15.4%	36.6%
COc1ccc(/C=C/C(=O)NC2CCCCCCC2)cc1S(=O)(=O)N1CCOCC1	u	-26.5%	7.0%	5.86µM*
CCN(CC)CCNC(=O)CNC(=O)c1nn(-c2ccc(OC)cc2OC)c(=O)c2ccccc12	x	0.1%	9.0%	u
Cc1ccc(S(=O)(=O)Nc2c(C)cc(C)nc2Cl)cc1	24.0%	3.2%	12.3%	2.62µM*
CC(NC(=S)N1CCN(c2ccccc2)CC1)c1ccccc1 (centres undefined)	u	11.2%	-10.6%	-0.7%
COc1ccc(NC(=O)COC(=O)CCCc2c[nH]c3ccccc23)cc1OC	9.0%	7.9%	-11.3%	7.0%
CN(CCc1ccccc1)C(=O)c1cccc(NC(=O)Cc2cccc(NC(=O)C3CCCN(S(=O)(=O)c4cccc([N+](=O)[O-])c4)C3)c2)c1 (centres undefined)	x	10µM*	-5.8%	x
SMILES	Pf growth 48h	HCV inhibitor	AMA1-RON2 inh	Pf growth 96h
COc1ccc(Br)c(Cn2c(C)c(C(=O)NCc3cccc([N+](=O)[O-])c3)sc2=O)c1	x	x	-11.7%	x
Cn1ncc2c(N3CCN(c4ccc(Cl)c(Cl)c4)CC3)ncnc21	9.28µM*	u	-15.0%	u
COc1ccc(CN2CCN(Cc3ccco3)CC2)cc1OC	74.6%	3.5%	17.8µM*	u
CCN(CC)C(=O)c1cnn(-c2ccccc2)c1NC(=O)c1ccccc1F	-12.1%	15.1%	-1.9%	0.928µM*
COC(=O)C1=C(c2ccc(F)cc2F)C[C@@H]2CC[C@H]1N2C(=O)NCCOc1ccc(OC)cc1	10.4µM*	-23.4%	-3.2%	-28.9%
CCCN(C(=O)CCl)C1=CCCCC1	u	12.6µM*	-3.4%	-36.7%
O=C1CCNCCN1[C@H](CO)c1ccccc1	0.0%	u	15.4%	u
CCOc1ccc(S(=O)(=O)N2CCCC(C(=O)N3CCOCC3)C2)cc1Cl (centres undefined)	2.4%	1.9%	-6.5%	u
O=C(C[n+]1cc(-c2ccc(Cl)cc2)n2c1CCC2)N1c2ccccc2Sc2ccccc21	1.65µM*	-5.1%	-2.6%	u
COC(=O)C1=C(c2cccc(OCc3ccccc3)c2)C[C@@H]2CC[C@H]1N2C(=O)NCCOc1ccccc1	9.28µM*	u	-5.6%	u
COc1cc(C(=O)Nc2nccs2)ccc1OCc1c(C)noc1C	u	-8.7%	20.3%	2.0%[5.75 µM]
COc1ccc(C(C)(C)C)cc1NC(=O)c1ccoc1C	11.7µM*	u	-7.0%	11.7µM*
OC1(c2ccccc2)c2ccccc2-c2ncccc21 (centres undefined)	-10.0%	11.6%	24.4%	u
CCN(CC)c1ccc(/C=N\N2CCN(Cc3ccc(C)cc3)CC2)cc1	13.5%	-16.6%	8.91µM*	23.3%
Cc1cc(C)nc(SCCS(=O)(=O)Cc2ccc(Cl)cc2)n1	3.5%	-25.1%	2.2%	10.4µM*
CC(C)S(=O)(=O)N1CCCC(c2cc(C(=O)NCc3ccccc3)no2)C1 (centres undefined)	x	x	-5.7%	x
COc1ccc(-c2cccc(C3CC=CC4C3C(=O)N(Cc3ccccc3)C4c3cc(C)ccc3F)c2)cc1 (centres undefined)	6.57µM*	x	x	6.57µM*
COc1ccc(-n2cc(-c3ccccc3)c3c(=O)[nH]cnc32)cc1	-24.6%	0.8%	u	10.4µM*
Cc1cccc(C(=O)O/N=C/c2c(N3CCOCC3)n(C)c3ccccc23)c1	6.57µM*	x	x	1.85µM*
O=C(NNC(=O)c1ccc(F)cc1F)c1ccc(-n2cnnn2)cc1	14.5%	8.6%	13.2%	22.3%
Cc1cc(C)cc(N(C(=O)c2snc(C(N)=O)c2N)C(C(=O)NCC2CCCO2)c2cccs2)c1 (centres undefined)	u	11.2µM*	-0.2%	-1.5%
CCN(CC)CCNc1nc2cc(OC)c(OC)cc2c2nc(-c3ccccc3)nn12	1.04µM*	-2.5%	-2.1%	u

Assay outcomes deposited in PubChem BioAssay by National Center for Advancing Translational Sciences (NCATS).
